High-throughput results (PubChem)
Only a selection was taken, and hits are over-represented in it overall.
PI4K2A inh: blocks human PI4K2A kinase activity. Q9BTU6. purified PI4K2A, ADP-Glo luminescence, 1 h; stronger effect = lower value. activity change, negative = inhibition, % at 76.9 µM. 0.13% of 420,000 active; in the data active = activity change below about -50%; inconclusive = mostly about -30% to -49%;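 also: -100% = wells without enzyme as full effect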
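ADP-Glo luminescence measured ADP generated by PI4K2A enzyme (4 ug/mL before mixing) with 1.2 mM PI substrate (pre-mix) and 300 microM ATP (pre-mix). Tris pH7.5 buffer with MgCl2, Triton X-100; 1 h reaction at ambient temperature.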
Tb PGK inh: T. brucei PGK inhibition. 0.043% of 380,000 active. PGK/GAPDH coupled, Kinase-Glo luminescence, 60 min. Potency, µM (doses to about 57.5 µM), without a hit: at the top dose activity change, negative = inhibition, usual class: inhibitors. P07378; active = well fitted inhibition curve with a large enough effect; inconclusive = small, poorly fitted or top-dose-only effect; inactive = no such curve, though single readings can be large or run the other way; also: potency is read from the fitted curve at half-maximal effect; nearly all actives have a fitted effect of over 60% in size
Target sequence (P07378 whole entry, looked up): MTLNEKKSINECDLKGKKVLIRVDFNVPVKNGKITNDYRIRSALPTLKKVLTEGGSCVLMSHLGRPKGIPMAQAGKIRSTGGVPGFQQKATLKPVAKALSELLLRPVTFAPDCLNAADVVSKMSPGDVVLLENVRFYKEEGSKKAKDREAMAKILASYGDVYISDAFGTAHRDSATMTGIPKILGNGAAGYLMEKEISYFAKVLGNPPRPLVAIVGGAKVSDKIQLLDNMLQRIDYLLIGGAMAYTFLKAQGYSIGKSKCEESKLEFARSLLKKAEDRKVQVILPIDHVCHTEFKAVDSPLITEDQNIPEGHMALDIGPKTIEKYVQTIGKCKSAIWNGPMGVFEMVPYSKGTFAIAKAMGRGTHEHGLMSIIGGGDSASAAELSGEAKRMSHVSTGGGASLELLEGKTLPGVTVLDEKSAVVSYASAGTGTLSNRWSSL
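Recombinant glycosomal PGK reaction used 1,3-bisphosphoglycerate generated in-well by GAPDH (100nM final) in 100mM TEA pH 7.6, 5mM MgCl2, 0.01% Tween-20. After 60 minutes at room temperature, ATP was read by Kinase-Glo Plus luminescence end-point.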
Pin1 inhibitor: human Pin1 inhibition; Q13526; Pin1 FP peptide displacement, HiFluor488, 10 min; Potency, µM (top dose mostly 115 µM), inactives show at the top dose activity, negative = inhibition, hits mostly inhibitors; 0.009% of 390,000 active; active = well fitted inhibition curve with a large enough effect in the polarisation, with a control signal flat, not every such curve was filed as active; inconclusive = small, poorly fitted or top-dose-only effect, or effect the other way, or a change in a side signal; inactive = no such curve, though single readings can be large or run the other way; the % refers to the polarisation; also: potency is read from the fitted curve at half-maximal effect
Target sequence (Q13526 whole entry, looked up): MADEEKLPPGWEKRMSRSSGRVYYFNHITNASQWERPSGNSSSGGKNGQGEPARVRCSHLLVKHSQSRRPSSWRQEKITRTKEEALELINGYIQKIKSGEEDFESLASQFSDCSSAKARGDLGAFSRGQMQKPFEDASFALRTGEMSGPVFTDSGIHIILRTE
PI5P4Ka inh: PI5P4K alpha (human) kinase inhibition. P48426. PI5P4Kalpha enzyme, ADP-Glo luminescence, 60 min; stronger effect = lower value. max response, %. 1.2% of 330,000 active; active = max response of -50% or lower; inconclusive = between -30% and -50%; inactive = -30% or higher; also: value at the top dose of about 77 µM
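Enzyme plus substrate dispensed, test compounds pinned in, then ATP (5 microM final) added. After 60 min at RT, ADP-Glo reagent 1 for 45 min and reagent 2 for 30 min preceded luminescence imaging.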
Starred values were filed as active, the others as inactive; i = inactive; ? = inconclusive; / = no result given; [ ] = dose if it differs, or a comment. Unless noted, % is scaled to controls: 0 for no effect and ±100 for the full control effect.

SMILES	PI4K2A inh	Tb PGK inh	Pin1 inhibitor	PI5P4Ka inh
Cc1cccc(-c2cccc3c4c([nH]c23)[C@@H]2C[C@H](N(C)C(=O)OCc3ccccc3)[C@H]([C@H](C)O)CN2CC4)c1	-3	/	/	/
Cc1c(C(=O)N2CCCC2)sc(NC(=O)c2cccc(Cl)c2)c1C#N	4	-5%[11.5 µM]	1%	/
COc1cc(NCCCC(C)N)c2ncccc2c1 (centres undefined)	-51*	i	?	-3
Cc1ccc(NC(=O)c2ccc(OCC3CCCO3)cc2)c(C)c1 (centres undefined)	1	10%	4%	-1
Cc1cc(N)ccc1-n1c(C)ccc1C	-6	-5%	0%	-22
C[C@H]1[C@@H](OC(=O)Nc2ccc(C#N)cc2)CC[C@@]23CCCN2C(=O)CCC[C@@H]13	0	/	/	/
O=C(c1ccccc1)c1cc(-c2ccccc2)on1	-51*	?	0%	14
N#Cc1sc2nc(-c3ccccc3)cc(-c3ccco3)c2c1N	?	-2%	?	-100*
COc1ccc(/C=C/c2ccc(=O)n(Cc3ccccc3)n2)cc1	3	i	-25%	-51*
O=[N+]([O-])c1ccccc1S(=O)(=O)Nc1ccc(S(=O)(=O)Nc2nccs2)cc1	-8	-12%	-7%	-6
CN1C(=O)Cc2cc([S+](=O)([O-])N3CCN([S+](=O)([O-])c4c(F)cccc4F)CC3)ccc21	/	/	-1%	/
CC(=O)Nc1ccccc1OC1=N[S+](=O)([O-])c2ccccc21	/	/	1%	/
Cc1c(/C=C2\SC(=Nc3cccc(C(=O)O)c3)NC2=O)c2ccccc2n1C	2	-11%	43%	-79*
O=C(N/N=C/c1cccc([N+](=O)[O-])c1O)c1cccs1	-1	-6%	-9%	-51*
CNC(=S)N/N=C(\C)c1ccc2c(c1)OCO2	-3	-9%	-10%	-65*
CSC1=NSC2=NC(=O)/C(=C\c3ccc(OC(=O)c4ccco4)cc3)C(=N)N12	1	i	30%	-53*
COc1cc(/C=N/NC(=O)c2sc(N)c(C#N)c2C)cc(Br)c1O	-2	3%	17%	-73*
CCN1C(=O)c2ccccc2Sc2ccc(NC(=O)Nc3cc(C)cc(C)c3)cc21	-3	-2%	21%	/
C=CCNc1nc(NCc2cccc(OC)c2)c2sc(-c3ccccc3)cc2n1	1	/	/	/
[O-][n+]1ccccc1SSc1cccc[n+]1[O-]	i	/	/	/
CN1CCN(C2=C(Cl)C(=O)C(c3cnc(N4CCCCC4)s3)=C(Cl)C2=O)CC1	-17	0%	-20%	-89*
N#Cc1ccccc1NC(=O)COC(=O)c1cccs1	-2	-5%	5%	-2
CN(C)c1ccc(-c2cc[nH]c(=O)c2N)cc1	/	/	-1%	/
CCOc1ccccc1C=C1SC(=S)NC1=O	9	2%	1%	-66*
CCOC(=O)C1CCCN(C(=O)CSc2nc(C)cc(C)n2)C1 (centres undefined)	-6	-9%	-6%	-18
SMILES	PI4K2A inh	Tb PGK inh	Pin1 inhibitor	PI5P4Ka inh
O=CN/C=C/c1cc(O)ccc1O	-10	-8%	?	-64*
O=C(N/N=C\c1cccc([N+](=O)[O-])c1O)C1COc2ccccc2O1 (centres undefined)	1	1%	-8%	-69*
CS(=O)(=O)c1ccc(-c2csc(C(O)c3cccc(Cl)c3)n2)cc1 (centres undefined)	-2	/	/	0
CCOc1ccc2nc(N3CCCCCC3)sc2c1	-2	0%	1%	/
C=CCNc1nc(NCC=C)nc(N2CCN(C(c3ccc(F)cc3)c3ccc(F)cc3)CC2)n1	0	/	/	/
COc1cccc(C2c3c(ncn(-c4ccccc4-c4ccccc4)c3=N)Oc3ccc4ccccc4c32)c1 (centres undefined)	/	/	17%	/
N#Cc1ccccc1NC(=S)NC(=O)c1cccs1	33	-2%	3%	-56*
CCc1oc2c(C)c(O)ccc2c(=O)c1-c1ccc2ccccc2n1	-52*	-1%	0%	/
CC[C@H](C)/C=C/C1=CC2=C(Cl)C(=O)[C@@]3(C)OC(=O)C(C(=O)[C@H](C)[C@@H](C)O)=C3C2=CO1	?	-21%	?	-81*
O=c1c2c(-c3ccc(Cl)cc3)csc2ncn1/N=C/c1cccc([N+](=O)[O-])c1O	0	-3%	?	-71*
O=[N+]([O-])c1ccc(/C=C/C2=NN(c3ccccc3)C(c3ccco3)C2)o1 (centres undefined)	-3	-23%	62%	-62*
COc1ccc2cc([S+]([O-])Cc3ncc(C)c(OC)c3C)nc2c1	0	/	/	/
CCCCN(CCCN)c1ccc(Br)cn1	/	/	1%	/
COc1cc([N+](=O)[O-])cc(/C=N/NC(=O)C(C)Nc2cccc3ccccc23)c1O (centres undefined)	-2	-3%	-9%	-50*
COc1cc(/C=C/C(=O)O)cc(S(=O)(=O)N(C)CCO)c1OC	-3	0%	4%	-8
Cc1ccc(C2=NN3C(C2)c2ccccc2OC32C(=O)Nc3ccccc32)cc1 (centres undefined)	-5	2%	20%	-53*
COc1cc(C2C(C#N)=C(N)OC3=C2C(=O)CC(C)(C)C3)cc2c1OCO2 (centres undefined)	-4	1%	?	-59*
CCCCC(=O)O[C@]1(C(=O)CO)[C@@H](C)C[C@H]2[C@@H]3CCC4=CC(=O)C=C[C@]4(C)[C@@]3(F)[C@@H](O)C[C@@]21C	-2	/	/	/
COc1ccc(Br)cc1S(=O)(=O)N1CCN(S(=O)(=O)c2ccc3c(c2)OCCO3)CC1	/	/	14%	/
CCOc1ccc2[nH]c3ncccc3c(=O)c2c1	-4	-2%	?	0
CO/N=C/NC(=O)c1ccc([N+](=O)[O-])c(CS(=O)(=O)c2ccc(Cl)cc2)c1	-4	0%	-1%	-50*
COCc1[nH]c(=S)c(C#N)cc1C(=O)OC	-5	24%	?	-62*
Cc1ccnc(NS(=O)(=O)c2ccc(NC(=O)Cc3cccs3)cc2)n1	-20	?	2%	-83*
CC1=Nc2ccccc2/C1=C/c1sc(=S)n(-c2cccc(C(=O)O)c2)c1O	-1	?	?	-55*
COc1ccc(/C=C2\SC(=O)NC2=S)cc1OC	-6	4%	?	-70*
SMILES	PI4K2A inh	Tb PGK inh	Pin1 inhibitor	PI5P4Ka inh
COc1ccc2cc3[n+](cc2c1O)CCc1cc2c(cc1-3)OCO2	-52*	/	/	?
N#Cc1c(-c2ccc(Cl)cc2)no[n+]1[O-]	/	/	-9%	/
O=C(COC(=O)c1ccccc1)Nc1ncc([N+](=O)[O-])s1	-5	?	/	-74*
O=Nc1ccc(NOC(=O)c2ccccc2Br)cc1	?	-7%	10%	0
CC(C)c1ccc(/C=C/c2[nH]c(=O)[nH]c(=O)c2[N+](=O)[O-])cc1	-11	-11%	-3%	-57*
CCN1/C(=C\C(=S)Nc2ccccc2)Sc2ccccc21	3	-11%	15%	-11
CCOC(=O)C1=C(C)N=c2s/c(=C/c3cccc([N+](=O)[O-])c3O)c(=O)n2C1c1ccccc1 (centres undefined)	-5	-11%	/	-55*
